# Laboratory results from the supplement of paper PMC8728848.
# This is one part of a sample in which the strongest signals are shown more often than they occur.
# Assays:
# Assay in all cases: glycan array binding signal (z-score within array); higher = stronger binding
# Conditions in all cases: glycan notation: IUPAC condensed, linker removed
# Fuc(a1-2)Gal = molecular target: Fuc(a1-2)Gal
# Method in brief: (§1)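 Glycan array data came from 3228 arrays in the Consortium for Functional Glycomics database, and only arrays with an available protein sequence were kept. Glycan names were put into IUPAC-condensed notation, and columns mapping to the same glycan were averaged. The binding signal is a within-array Z-score, averaged across arrays of one protein sequence run at different concentrations or buffers and across linkers. A negative Z-score can be read as non-binding.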
# [1] = molecular target: Fuc(a1-2)Gal(b1-3)GalNAc(b1-3)Gal(a1-4)Gal(b1-4)Glc
# Method in brief: as §1
# [2] = molecular target: Fuc(a1-2)Gal(b1-3)[Fuc(a1-4)]GlcNAc(b1-2)Man(a1-3)[Fuc(a1-2)Gal(b1-3)[Fuc(a1-4)]GlcNAc(b1-2)Man(a1-6)]Man(b1-4)GlcNAc(b1-4)GlcNAc
# Method in brief: as §1
# [3] = molecular target: Fuc(a1-2)Gal(b1-4)GlcNAc(b1-2)Man
# Method in brief: as §1
# [4] = molecular target: Fuc(a1-2)Gal(b1-4)GlcNAc(b1-2)[Fuc(a1-2)Gal(b1-4)GlcNAc(b1-4)]Man(a1-3)[Fuc(a1-2)Gal(b1-4)GlcNAc(b1-2)Man(a1-6)]Man(b1-4)GlcNAc(b1-4)GlcNAc
# Method in brief: as §1
# [5] = molecular target: Fuc(a1-2)Gal(b1-4)[Fuc(a1-3)]GlcNAc(b1-2)Man(a1-6)[Fuc(a1-2)Gal(b1-4)[Fuc(a1-3)]GlcNAc(b1-2)Man(a1-3)]Man(b1-4)GlcNAc(b1-4)[Fuc(a1-6)]GlcNAc
# Method in brief: as §1
# [6] = molecular target: Fuc(a1-2)Gal(b1-4)[Fuc(a1-3)]GlcNAc(b1-2)[Fuc(a1-2)Gal(b1-4)[Fuc(a1-3)]GlcNAc(b1-4)]Man(a1-3)[Fuc(a1-2)Gal(b1-4)[Fuc(a1-3)]GlcNAc(b1-2)Man(a1-6)]Man(b1-4)GlcNAc(b1-4)GlcNAc
# Method in brief: as §1
# [7] = molecular target: Fuc(a1-2)[Gal(a1-3)]Gal(b1-4)[Fuc(a1-3)]GlcNAc
# Method in brief: as §1
# [8] = molecular target: Gal(a1-3)Gal(b1-3)GlcNAc(b1-2)Man(a1-3)[Gal(a1-3)Gal(b1-3)GlcNAc(b1-2)Man(a1-6)]Man(b1-4)GlcNAc(b1-4)GlcNAc
# Method in brief: as §1
# [9] = molecular target: Gal(a1-3)Gal(b1-4)[Fuc(a1-3)]GlcNAc(b1-2)Man(a1-3)[Gal(a1-3)Gal(b1-4)[Fuc(a1-3)]GlcNAc(b1-2)Man(a1-6)]Man(b1-4)GlcNAc(b1-4)GlcNAc
# Method in brief: as §1
# [10] = molecular target: Gal(a1-4)Gal(b1-4)GlcNAc(b1-2)Man(a1-3)[Gal(a1-4)Gal(b1-4)GlcNAc(b1-2)Man(a1-6)]Man(b1-4)GlcNAc(b1-4)GlcNAc
# Method in brief: as §1
# Gal(a1-4)GlcNAc = molecular target: Gal(a1-4)GlcNAc
# Method in brief: as §1
# [11] = molecular target: Gal(b1-3)GlcNAc(b1-2)Man(a1-3)[Gal(b1-3)GlcNAc(b1-2)Man(a1-6)]Man(b1-4)GlcNAc(b1-4)GlcNAc
# Method in brief: as §1
# [12] = molecular target: Gal(b1-3)GlcNAc(b1-2)Man(a1-3)[GlcNAc(b1-4)][Gal(b1-3)GlcNAc(b1-2)Man(a1-6)]Man(b1-4)GlcNAc(b1-4)GlcNAc
# Method in brief: as §1
# [13] = molecular target: Gal(b1-3)GlcNAc(b1-2)[Gal(b1-3)GlcNAc(b1-6)]Man(a1-6)[Gal(b1-3)GlcNAc(b1-2)Man(a1-3)]Man(b1-4)GlcNAc(b1-4)GlcNAc
# Method in brief: as §1
# [14] = molecular target: Gal(b1-3)GlcNAc(b1-3)Gal(b1-4)Glc
# Method in brief: as §1
# [15] = molecular target: Gal(b1-3)GlcNAc(b1-3)GalNAc
# Method in brief: as §1
# [16] = molecular target: Gal(b1-3)[Fuc(a1-4)]GlcNAc(b1-2)Man(a1-3)[Gal(b1-3)[Fuc(a1-4)]GlcNAc(b1-2)Man(a1-6)]Man(b1-4)GlcNAc(b1-4)[Fuc(a1-6)]GlcNAc
# Method in brief: as §1
# [17] = molecular target: Gal(b1-3)[Fuc(a1-4)]GlcNAc(b1-3)Gal(b1-4)[Fuc(a1-3)]GlcNAc
# Method in brief: as §1
# [18] = molecular target: Gal(b1-3)[Fuc(a1-4)]GlcNAc(b1-6)GalNAc
# Method in brief: as §1
# [19] = molecular target: Gal(b1-3)[Neu5Ac(a2-6)]GalNAc
# Method in brief: as §1
# [20] = molecular target: Gal(b1-3)[Neu5Ac(b2-6)]GalNAc
# Method in brief: as §1
# Gal(b1-4)Glc = molecular target: Gal(b1-4)Glc
# Method in brief: as §1
# [21] = molecular target: Gal(b1-4)GlcNAc(b1-3)Gal(b1-3)GlcNAc
# Method in brief: as §1
# Gal(b1-6)Gal = molecular target: Gal(b1-6)Gal
# Method in brief: as §1
# Gal3S6S(b1-4)GlcNAc = molecular target: Gal3S6S(b1-4)GlcNAc
# Method in brief: as §1
# Gal6S(b1-4)GlcNAc = molecular target: Gal6S(b1-4)GlcNAc
# Method in brief: as §1
# [22] = molecular target: GalNAc(b1-3)Gal(a1-6)Gal(b1-4)Glc
# Method in brief: as §1
# GalNAc3S(b1-4)GlcNAc = molecular target: GalNAc3S(b1-4)GlcNAc
# Method in brief: as §1
# Glc(a1-4)Glc = molecular target: Glc(a1-4)Glc
# Method in brief: as §1
binder,measurement,setting,value
CALR truncated at D342 (Homo sapiens) (protein) EPAVYFKEQFLDGDGWTSRWIESKHKSDFGKFVLSSGKFYGDEEKDKGLQTSQDARFYALSASFEPFSNKGQTLVVQFTVKHEQNIDCGGGYVKLFPNSLDQTDMHGDSEYNIMFGPDICGPGTKKVHVIFNYKGKNVLINKDIRCKDDEFTHLYTLIVRPDNTYEVKIDNSQVESGSLEDDWDFLPPKKIKDPDASKPEDWDERAKIDDPTDSKPEDWDKPEHIPDPDAKKPEDWDEEMDGEWEPPVIQNPEYKGEWKPRQIDNPDYKGTWIHPEIDNPEYSPDPSIYAYDNFGVLGLDLWQVKSGTIFDNFLITNDEAYAEEFGNETWGVTKAAEKQMKD,glycan array binding signal (z-score),Fuc(a1-2)Gal,-0.171
same,glycan array binding signal (z-score),[1],-0.373
same,glycan array binding signal (z-score),[2],3.18
same,glycan array binding signal (z-score),[3],-1.98
same,glycan array binding signal (z-score),[4],2.76
same,glycan array binding signal (z-score),[5],1.04
same,glycan array binding signal (z-score),[6],2.8
same,glycan array binding signal (z-score),[7],-0.484
same,glycan array binding signal (z-score),[8],0.21
same,glycan array binding signal (z-score),[9],2.73
same,glycan array binding signal (z-score),[10],0.225
same,glycan array binding signal (z-score),Gal(a1-4)GlcNAc,4.99
same,glycan array binding signal (z-score),[11],-0.863
same,glycan array binding signal (z-score),[12],-0.281
same,glycan array binding signal (z-score),[13],3.33
same,glycan array binding signal (z-score),[14],-0.183
same,glycan array binding signal (z-score),[15],-0.05
same,glycan array binding signal (z-score),[16],1.24
same,glycan array binding signal (z-score),[17],4.2
same,glycan array binding signal (z-score),[18],0.999
same,glycan array binding signal (z-score),[19],-0.241
same,glycan array binding signal (z-score),[20],0.075
same,glycan array binding signal (z-score),Gal(b1-4)Glc,-0.137
same,glycan array binding signal (z-score),[21],0.662
same,glycan array binding signal (z-score),Gal(b1-6)Gal,0.132
same,glycan array binding signal (z-score),Gal3S6S(b1-4)GlcNAc,0.029
same,glycan array binding signal (z-score),Gal6S(b1-4)GlcNAc,-1.33
same,glycan array binding signal (z-score),[22],-0.627
same,glycan array binding signal (z-score),GalNAc3S(b1-4)GlcNAc,1.07
same,glycan array binding signal (z-score),Glc(a1-4)Glc,-0.124
